Here are results for 38 molecules from PubChem BioAssay (Tox21).

SMILES strings stand for the structures. Inconclusive results are not listed. Entries that show only a call come without a potency. Active and inactive are the calls of the source. Unless noted, calls come from the whole dose curve; as a rule, active = well fitted cell-killing curve with a large enough effect in the repeat runs; inconclusive = weak or mixed curves; inactive = no such curve, though single readings can be large or run the other way.

Sequence of Peroxisome proliferator-activated receptor delta (Homo sapiens) (Q03181 whole entry, looked up): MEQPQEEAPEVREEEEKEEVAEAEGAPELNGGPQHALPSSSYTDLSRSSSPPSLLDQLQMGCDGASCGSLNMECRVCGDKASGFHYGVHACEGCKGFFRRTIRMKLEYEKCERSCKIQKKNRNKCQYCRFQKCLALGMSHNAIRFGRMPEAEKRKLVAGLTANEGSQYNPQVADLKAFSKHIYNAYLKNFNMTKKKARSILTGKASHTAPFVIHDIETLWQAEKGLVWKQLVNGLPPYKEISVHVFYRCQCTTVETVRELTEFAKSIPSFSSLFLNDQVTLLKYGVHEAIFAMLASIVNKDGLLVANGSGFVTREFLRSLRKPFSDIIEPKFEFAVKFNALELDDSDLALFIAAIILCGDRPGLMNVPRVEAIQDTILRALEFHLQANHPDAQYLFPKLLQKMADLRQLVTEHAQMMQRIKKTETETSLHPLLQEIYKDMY

System in the first experiment: not listed separately
Kind of experiment: qHTS assay to identify small molecule agonists of the peroxisome proliferator-activated receptor delta (PPARd) signaling pathway - cell viability counter screen (AID 743211). Note: nearly all actives have a fitted effect of over 55% in size. The note with it: PPARd-bla HEK293H viability, CellTiter-Glo luminescence, 17 h; series mostly up to 62.6 µM. The method, boiled down:
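Tox21 library compounds, delivered in DMSO, were incubated 17 h with PPARd-bla HEK293H cells; cytotoxicity was taken from CellTiter-Glo luminescence read 30 min after reagent addition.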
In the case of `Nc1cc(C(Cl)=C(Cl)Cl)c(S(N)(=O)=O)cc1S(N)(=O)=O`, the Potency result is “inactive”.
As to `CCCCOCC(C)OCC(C)O` (stereo not given), the Potency entry is “inactive”.
Still for that read-out and setting: the same measure for `C=CC(=O)OCCCCCC`: “inactive”.
With `CC(C)=CC(=O)O`, the Potency entry is “inactive”.
On the same count and under the same terms, for `CN(C)CCOC(c1ccc(Cl)cc1)c1ccccn1` (stereo not given) the value was “inactive”.
`Cc1ccc(N)cc1[N+](=O)[O-]`: the Potency result was “inactive”.
Consider `Cc1nccn1CC1CCc2c(c3ccccc3n2C)C1=O` (stereo not given), for which the Potency entry is “inactive”.
Take `C=C(C)C(=O)OCCC(C)OC(=O)C(=C)C` (stereo not given): the Potency entry is “inactive”.
Take `CCCCCCCCCCCCCCCCCCOCC(O)CO` (stereo not given): the Potency result is “inactive”.
For `Cc1ccccc1C(=O)O`, the Potency result was “inactive”.
As for `CCN(CC)C(=O)c1ccc(O)c(OC)c1`, the Potency entry was “inactive”.
`C#CC(C)(O)CC(C)C` (stereo not given): the Potency result is “inactive”.
Still for that read-out and setting: for `CO` the value was “inactive”; for `C/C=C1\C(=O)C[C@H]2[C@@H]3CCC4=CC(=O)CC[C@]4(C)[C@H]3CC[C@]12C`, “inactive”.
Consider `COc1cc(O)cc(O)c1`, for which the Potency result is “inactive”.
Regarding `Oc1cc(O)c2c(c1)O[C@H](c1ccc(O)c(O)c1)[C@H](O)C2`, the Potency entry was “inactive”.
For the molecule `COc1cc(C(=O)N2CCOCC2)cc(OC)c1OC`, the Potency result was “inactive”.
In the case of `CCCCc1ccc2cccc(S(=O)(=O)O)c2c1`, the Potency entry is “inactive”.
Same read-out and setting: the same measure for `c1ccc(CCCc2ccccn2)cc1`: “inactive”; for `O=C(CCOCCOCCOCCOCCC(=O)Nc1c(I)cc(I)c(C(=O)O)c1I)Nc1c(I)cc(I)c(C(=O)O)c1I`: “inactive”.
In the case of `CC1=CCC2C(C1)C2(C)C` (stereo not given), the Potency entry was “inactive”.
`C=C(C)[C@H]1CC=C(C)CC1`: the Potency result is “inactive”.
With `CCO[Si](C)(OCC)OCC`, the Potency entry was “inactive”.
`CC(C)c1ccc2oc3nc(N)c(C(=O)O)cc3c(=O)c2c1`: the Potency result is “inactive”.
Same read-out and setting: for `N#CCN(CC#N)CCN(CC#N)CC#N` the value was “inactive”.
In the case of `Cc1c(C)n(CCN(C)C)c2ccc(C(=O)OCCN(C)C)cc12`, the Potency result is “inactive”.
`CCCCCN(CCCCC)C(=O)C(CCC(=O)O)NC(=O)c1ccc(Cl)c(Cl)c1` (stereo not given): the Potency entry is “inactive”.
As to `NC(=O)c1c(Cl)cccc1Cl`, the Potency result is “inactive”.
As to `CCCC(C)C(=O)O` (stereo not given), the Potency result was “inactive”.
Same read-out and setting: the same measure for `NS(=O)(=O)c1cc(C2(O)NC(=O)c3ccccc32)ccc1Cl` (stereo not given): “inactive”.
As to `C=CC(=O)N1CCOCC1`, the Potency result was “inactive”.
As to `CCCCCCCCCCC1CO1` (stereo not given), the Potency entry is “inactive”.
Take `OC1OC[C@@H](O)[C@H](O)[C@H]1O` (stereo not given in full): the Potency result is “inactive”.

The next experiment addresses Peroxisome proliferator-activated receptor delta (Homo sapiens) (UniProt Q03181). Kind of experiment: qHTS assay to identify small molecule agonists of the peroxisome proliferator-activated receptor delta (PPARd) signaling pathway (AID 743212; calls by dose curve;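 note: HEK293H cells with PPARd UAS beta-lactamase reporter GeneBLAzer system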). Particulars: HEK293H PPARd-UAS-bla, beta-lactamase FRET ratio, 17 h; series mostly up to 62.6 µM. The method, boiled down: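 Steps: seed PPARd-bla HEK293H cells; incubate 5 h, 37 C, 5% CO2; add compounds in DMSO; incubate, 37 C; add LiveBLAzer B/G FRET substrate; hold 2 h at room temperature; measure fluorescence.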
Consider `C=CC(=O)OCCCCCC`, for which the result was inactive.
The same measure, in the same setting: the same measure for `CC(C)=CC(=O)O`: “inactive”; for `CN(C)CCOC(c1ccc(Cl)cc1)c1ccccn1` (stereo not given): “inactive”.
Take `Cc1ccc(N)cc1[N+](=O)[O-]`: the result was inactive.
`C=C(C)C(=O)OCCC(C)OC(=O)C(=C)C` (stereo not given): the outcome was inactive.
On the same count and under the same terms, for `CCCCCCCCCCCCCCCCCCOCC(O)CO` (stereo not given) the value was “inactive”.
In the case of `Cc1ccccc1C(=O)O`, the outcome was inactive.
On to `CCN(CC)C(=O)c1ccc(O)c(OC)c1`, for which the outcome was inactive.
As for `C#CC(C)(O)CC(C)C` (stereo not given), the outcome was inactive.
Regarding `CCCCCCCCC=O`, the outcome was inactive.
For the molecule `COc1cc(O)cc(O)c1`, the outcome was inactive.
Same read-out and setting: the same measure for `Oc1cc(O)c2c(c1)O[C@H](c1ccc(O)c(O)c1)[C@H](O)C2`: “inactive”; for `CCCCc1ccc2cccc(S(=O)(=O)O)c2c1`: “inactive”.
Turning to `Nc1ncnc2c1ncn2Cc1c(F)cccc1Cl`, the outcome was inactive.
As to `CC1=CCC2C(C1)C2(C)C` (stereo not given), the outcome was inactive.
Still for that read-out and setting: the same measure for `N#CCN(CC#N)CCN(CC#N)CC#N`: “inactive”; for `Cc1c(C)n(CCN(C)C)c2ccc(C(=O)OCCN(C)C)cc12`: “inactive”; for `C1CCCCCCCCCCC1`: “inactive”.
`C=CC(=O)N1CCOCC1`: the result was inactive.
As to `CCCCCCCCCCC1CO1` (stereo not given), the result was inactive.

System in another experiment: not listed separately
The experiment is described as follows: qHTS assay to identify small molecule antagonists of the peroxisome proliferator-activated receptor delta (PPARd) signaling pathway - cell viability counter screen (AID 743213). Note: nearly all actives have a fitted effect of over 50% in size. The note with it: PPARd-bla HEK293H viability, CellTiter-Glo luminescence, 17 h; series mostly up to 62 µM. Summed up: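 Viability counter-screen, qHTS format: PPARd-bla HEK293H, L165041 300 nM final, 17 h compound exposure at 37 C, CellTiter-Glo luminescence after 30 min RT.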
Regarding `Nc1cc(C(Cl)=C(Cl)Cl)c(S(N)(=O)=O)cc1S(N)(=O)=O`, the Potency entry was “inactive”.
Regarding `C=CC(=O)OCCCCCC`, the Potency entry was “inactive”.
`CC(C)=CC(=O)O`: the Potency entry is “inactive”.
Still for that read-out and setting: for `CN(C)CCOC(c1ccc(Cl)cc1)c1ccccn1` (stereo not given) the value was “inactive”.
On the same count and under the same terms, the same measure for `Cc1ccc(N)cc1[N+](=O)[O-]`: “inactive”; for `Cc1nccn1CC1CCc2c(c3ccccc3n2C)C1=O` (stereo not given): “inactive”; for `C=C(C)C(=O)OCCC(C)OC(=O)C(=C)C` (stereo not given): “inactive”.
Consider `CCCCCCCCCCCCCCCCCCOCC(O)CO` (stereo not given), for which the Potency entry is “inactive”.
Same read-out and setting: for `Cc1ccccc1C(=O)O` the value was “inactive”; for `CCN(CC)C(=O)c1ccc(O)c(OC)c1`, “inactive”.
Consider `CCCCCCCCC=O`, for which the Potency result was “inactive”.
In the case of `CO`, the Potency entry was “inactive”.
Turning to `C/C=C1\C(=O)C[C@H]2[C@@H]3CCC4=CC(=O)CC[C@]4(C)[C@H]3CC[C@]12C`, the Potency result is “inactive”.
Regarding `COc1cc(O)cc(O)c1`, the Potency entry is “inactive”.
Still for that read-out and setting: for `Oc1cc(O)c2c(c1)O[C@H](c1ccc(O)c(O)c1)[C@H](O)C2` the value was “inactive”.
Regarding `COc1cc(C(=O)N2CCOCC2)cc(OC)c1OC`, the Potency result is “inactive”.
As to `CCCCc1ccc2cccc(S(=O)(=O)O)c2c1`, the Potency entry was “inactive”.
Take `c1ccc(CCCc2ccccn2)cc1`: the Potency result is “inactive”.
Same read-out and setting: the same measure for `O=C(CCOCCOCCOCCOCCC(=O)Nc1c(I)cc(I)c(C(=O)O)c1I)Nc1c(I)cc(I)c(C(=O)O)c1I`: “inactive”.
As for `CC1=CCC2C(C1)C2(C)C` (stereo not given), the Potency result is “inactive”.
Turning to `C=C(C)[C@H]1CC=C(C)CC1`, the Potency entry is “inactive”.
Regarding `CC(C)c1ccc2oc3nc(N)c(C(=O)O)cc3c(=O)c2c1`, the Potency result is “inactive”.
Take `N#CCN(CC#N)CCN(CC#N)CC#N`: the Potency entry was “inactive”.
Take `CCCCCN(CCCCC)C(=O)C(CCC(=O)O)NC(=O)c1ccc(Cl)c(Cl)c1` (stereo not given): the Potency entry is “inactive”.
Regarding `NC(=O)c1c(Cl)cccc1Cl`, the Potency entry is “inactive”.
In the case of `C=CCn1c(=O)n([C@@H]2O[C@H](CO)[C@@H](O)[C@H]2O)c2nc(N)[nH]c(=O)c21`, the Potency result is “inactive”.
The same measure, in the same setting: the same measure for `C1CCCCCCCCCCC1`: “inactive”; for `NS(=O)(=O)c1cc(C2(O)NC(=O)c3ccccc32)ccc1Cl` (stereo not given): “inactive”; for `C=CC(=O)N1CCOCC1`: “inactive”.
As for `CCCCCCCCCCC1CO1` (stereo not given), the Potency entry was “inactive”.
With `OC1OC[C@@H](O)[C@H](O)[C@H]1O` (stereo not given in full), the Potency result is “inactive”.
`CC(C)=CCC/C(C)=C/C(=O)O`: the Potency entry was “inactive”.
